Screen size: about 5,600 compounds; about 390 (7%) showed an effect of 50% or more. The sample holds strong results, similar compounds and a random draw of the others, so the mix is not that of the screen.
target: T1, Protein deacetylase HDAC6 (Homo sapiens) (UniProt Q9UBN7); settings: at 10 µM
T1 sequence (whole entry): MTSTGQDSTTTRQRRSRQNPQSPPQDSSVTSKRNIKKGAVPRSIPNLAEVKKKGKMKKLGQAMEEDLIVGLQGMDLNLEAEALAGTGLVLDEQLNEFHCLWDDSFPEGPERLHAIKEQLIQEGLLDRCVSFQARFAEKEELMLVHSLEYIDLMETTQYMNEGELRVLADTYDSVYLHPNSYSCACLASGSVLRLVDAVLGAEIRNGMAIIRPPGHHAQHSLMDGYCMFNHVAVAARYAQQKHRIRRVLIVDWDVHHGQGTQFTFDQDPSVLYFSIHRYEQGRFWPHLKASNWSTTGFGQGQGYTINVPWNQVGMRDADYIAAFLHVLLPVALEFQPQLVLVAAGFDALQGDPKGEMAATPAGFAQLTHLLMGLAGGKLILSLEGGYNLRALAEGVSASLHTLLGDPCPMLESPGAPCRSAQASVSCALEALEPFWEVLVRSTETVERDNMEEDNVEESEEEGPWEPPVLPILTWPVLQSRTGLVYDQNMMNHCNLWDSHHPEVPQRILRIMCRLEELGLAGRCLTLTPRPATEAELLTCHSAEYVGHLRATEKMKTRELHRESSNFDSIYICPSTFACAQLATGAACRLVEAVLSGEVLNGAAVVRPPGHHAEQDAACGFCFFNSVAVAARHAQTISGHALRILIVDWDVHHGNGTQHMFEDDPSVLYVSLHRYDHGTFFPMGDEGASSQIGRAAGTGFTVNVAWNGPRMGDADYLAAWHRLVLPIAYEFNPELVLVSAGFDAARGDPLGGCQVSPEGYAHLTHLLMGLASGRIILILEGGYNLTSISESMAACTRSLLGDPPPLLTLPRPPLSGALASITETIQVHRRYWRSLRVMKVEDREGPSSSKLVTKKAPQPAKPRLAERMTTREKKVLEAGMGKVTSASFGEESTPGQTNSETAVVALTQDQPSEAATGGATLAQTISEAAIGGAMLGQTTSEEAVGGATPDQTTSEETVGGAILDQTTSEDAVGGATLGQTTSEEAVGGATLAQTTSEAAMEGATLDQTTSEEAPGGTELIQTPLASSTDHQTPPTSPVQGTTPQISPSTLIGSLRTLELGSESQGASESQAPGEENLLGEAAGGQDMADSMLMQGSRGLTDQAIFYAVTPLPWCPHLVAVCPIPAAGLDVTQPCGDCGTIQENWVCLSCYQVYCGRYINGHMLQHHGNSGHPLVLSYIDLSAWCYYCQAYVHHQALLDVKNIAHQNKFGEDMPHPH

SMILES | inhibition [%]
CCC(=O)NC[C@@H]1C[C@H]1c1cccc2c1CCO2 | -8.79
CC(=O)OCC(=O)NCCCOc1cccc(CN2CCCCC2)c1 | 14.5
CC1(C)Oc2ccc(C#N)cc2[C@@H](OC2=CC(=O)CC2)[C@@H]1O | 3.84
CCc1cc(C(C)=O)c(O)cc1OCCCCCC(C)(C)c1nn[nH]n1 | 8.67
CC(=O)N[C@@H](CSC/C=C(\C)CC/C=C(\C)CCC=C(C)C)C(=O)O | 19.5
CCCCCCCC/C=C\CCCCCCCC(=O)NCCc1ccc(O)c(O)c1 | 29.4
Cc1cc(C)c(N)c(C#Cc2cccc(F)c2)n1 | 103
Cn1c(=O)c2c(ncn2CCOC(=O)C(C)(C)Oc2ccc(Cl)cc2)n(C)c1=O | 23.6
O=c1ccc2cc3ccoc3cc2o1 | 17.5
CN([C@@H](Cc1ccc(OS(=O)(=O)c2cccc3cnccc23)cc1)C(=O)N1CCN(c2ccccc2)CC1)S(=O)(=O)c1cccc2cnccc12 | -4.11
O=C1Nc2ccc(I)cc2C1=Cc1cc(Br)c(O)c(Br)c1 | 72.9
N#CC1(c2ccc(NC(=O)c3cccnc3NCc3ccncc3)cc2)CCCC1 | 51.4
CCC[C@H](NC(=O)[C@@H]1[C@H]2CCC[C@H]2CN1C(=O)[C@@H](NC(=O)[C@@H](NC(=O)c1cnccn1)C1CCCCC1)C(C)(C)C)C(=O)C(=O)NC1CC1 | -8.83
CN1CCc2c(c3ccccc3n2Cc2ccc(C(=O)NO)cc2)C1 | 101
Cn1nc(-c2cccc(F)c2)n(C)c1=S | 17.9
CN[C@@H]1[C@H](OC2[C@H](O[C@H]3[C@H](O)[C@@H](O)[C@H](N=C(N)N)[C@@H](O)[C@@H]3N=C(N)N)O[C@@H](C)[C@]2(O)C=O)O[C@@H](CO)[C@H](O)[C@H]1O (stereo partly drawn) | 17.6
CCCCCC(O)c1cccc(OCc2ccc3ccccc3n2)c1 (stereo not drawn) | 70.6
CSCC[C@H](NC(=O)[C@H](CC(C)C)NC(=O)CNC(=O)[C@H](Cc1ccccc1)NC(=O)[C@H](Cc1ccccc1)NC(=O)[C@H](CCC(N)=O)NC(=O)[C@H](CCC(N)=O)NC(=O)[C@@H]1CCCN1C(=O)[C@H](CCCCN)NC(=O)[C@@H]1CCCN1C(=O)[C@@H](N)CCCN=C(N)N)C(N)=O | 37.9
CCOc1cc(C(=O)Nc2ccc(Cl)c(-c3nc4ccccc4[nH]3)c2)cc(OCC)c1OCC | 11.9
Cc1cn(C[C@H](N)C(=O)O)c(=O)n(Cc2ccsc2C(=O)O)c1=O | 14.3
Cn1cc(-c2ccncc2)c(-c2ccc(OCc3ccc4ccccc4n3)cc2)n1 | 4.18
O=C1c2c(O)cc(O)cc2O[C@H](c2ccc(O)c(O)c2)[C@H]1O | 10.8
CN(C)C(=N)NCCC[C@H](N)C(=O)O | 23.2
NS(=O)(=O)c1cc2c(cc1Cl)NC(CC1CCCC1)NS2(=O)=O (stereo not drawn) | 9.09
N#Cc1cccc(C(=O)Nc2cc(-c3ccccc3)nn2-c2ccccc2)c1 | 70
C#Cc1cccc(Nc2ncnc3cc(OC)c(OCCCCCCC(=O)NO)cc23)c1 | 101

SMILES | inhibition [%]
O=C(Nc1cccc(Br)c1)c1cccc(S(=O)(=O)N2CCCCCC2)c1 | 12.5
Nn1cnc2cc3ccccc3cc2c1=O | 17.4
CC(=O)Nc1ccc(S(=O)(=O)Nc2ccc([N+](=O)[O-])cc2)cc1 | 17.7
COC(=O)N1CCN(Cc2cccc(NC(=O)Nc3ccc(C)nc3)c2F)CC1 | 57.5
CC(C)C[C@@H](C(=O)N[C@@H](Cc1ccc(OCc2ccccc2)cc1)C(=O)NC(C)(C)C)N(C)Cc1ccc(C(C)(C)C)cc1 | 10.7
CN[C@@H]1[C@@H](O)[C@H](O[C@@H]2[C@@H](O)[C@H](O[C@H]3O[C@H](CN)[C@@H](O)[C@H](O)[C@H]3O)[C@@H](N)C[C@H]2NC(=O)[C@@H](O)CN)OC[C@]1(C)O | -4.97
Cc1ccccc1/N=N/c1ccc(/N=N/c2c(O)ccc3ccccc23)c(C)c1 | 12
COc1ccc(-c2cc(=O)c3c(OC)c(OC)c(OC)c(OC)c3o2)cc1OC | -2.26
Cc1cc(C)n(-c2cccc([C@H](CC(=O)O)CN3CC[C@@H](CCc4ccc5c(n4)NCCC5)C3)c2)n1 | -4.01
CN1CCCN=C1COC(=O)C(O)(c1ccccc1)C1CCCCC1 (stereo not drawn) | -6.61
O=C(NCC1CCCCN1)c1cc(OCC(F)(F)F)ccc1OCC(F)(F)F (stereo not drawn) | -2.24
N#Cc1ncccn1 | -1.21
CCCC(=O)Nc1ccc(OCC(O)CNC(C)C)c(C(C)=O)c1 (stereo not drawn) | -5.99
Cc1csc(NC(=O)CSc2ccc(-c3ccccc3)nn2)n1 | 31.4
Cc1cc(-c2nc(C(=O)Nc3cn(C4CCOCC4)nc3C(N)=O)co2)ccn1 | 22.8
COc1cc(CN(CCN)C(=O)c2cccs2)ccc1OCc1ccccc1 | -2.87
CN(N=O)C(=O)N[C@@H](C=O)[C@@H](O)[C@H](O)[C@H](O)CO | -1.89
Oc1cccc(-c2c3nc(c(-c4cccc(O)c4)c4ccc([nH]4)c(-c4cccc(O)c4)c4nc(c(-c5cccc(O)c5)c5ccc2[nH]5)CC4)C=C3)c1 | 36.9
O=C(O)[C@@H](S)[C@@H](S)C(=O)O | 28.7
COc1cc2c(cc1OC)C(c1ccc(N)cc1)=NNC(=O)C2 | -3.23
CN(C)c1ccc2c(c1)Sc1cc(N(C)C)ccc1N2 | 66.8
CCNC(=O)[C@@H]1CCCN1C(=O)[C@H](CCCNC(=N)N)NC(=O)[C@H](CC(C)C)NC(=O)[C@@H](CC(C)C)NC(=O)[C@H](Cc1ccc(O)cc1)NC(=O)[C@H](CO)NC(=O)[C@H](Cc1c[nH]c2ccccc12)NC(=O)[C@H](Cc1c[nH]cn1)NC(=O)[C@@H]1CCC(=O)N1 | 33.6
OCCOCCN1CCN(C(c2ccccc2)c2ccc(Cl)cc2)CC1 (stereo not drawn) | 89.5
CC(C)(C)NC(=O)[C@@H]1C[C@@H]2CCCC[C@@H]2CN1C[C@@H](O)[C@H](Cc1ccccc1)NC(=O)[C@H](CC(N)=O)NC(=O)c1ccc2ccccc2n1 | 2.2
CN(C)CCCN1c2ccccc2Sc2ccc(C(F)(F)F)cc21 | 89.2
Cc1cc(C)cc(NC(=O)Nc2ccc(OS(N)(=O)=O)cc2)c1 | 44.5

SMILES | inhibition [%]
c1ccc(N2CCN(CCCOc3ccc4c(c3)OCO4)CC2)cc1 | 8.38
Nc1nc(N)c2nc(-c3ccccc3)c(N)nc2n1 | 19.4
COc1cc(NS(C)(=O)=O)ccc1Nc1c2ccccc2nc2ccccc12 | 76.6
CCN(CC)CCOC(=O)C1(c2ccc([N+](=O)[O-])cc2)CCCC1 | 17.3
CN(C)CCn1cc(S(=O)(=O)c2cccc(F)c2)c2cccnc21 | 14.3
CCCOC(=O)c1ccc(O)cc1 | 73
O=C(N/N=C/c1ccc([N+](=O)[O-])o1)c1ccc(O)cc1 | 18.8
O=C1c2c(O)cc(O)cc2O[C@H](c2cc(O)c(O)c(O)c2)[C@H]1O | -0.55
COc1ccc2[nH]c3c(-c4cccc5ccccc45)nccc3c2c1 | 9.67
CC(C)C[C@H](N)C(=O)O | 5.48
O=C1N=C(NCc2cccs2)S/C1=C\c1ccc2ncccc2c1 | 68.2
Cc1ccc(Oc2ccccc2-c2csc(N=C3NCCCN3)n2)c(C)c1 | 38.2
O=[N+]([O-])c1cnc(Sc2nnc(O)n2-c2ccc3c(c2)OCCO3)s1 | 11.2
CCCCOc1ccc(CC(=O)NO)cc1 | 73
O=c1[nH]nc2c3c(cccc13)N=C(CN1Cc3ccccc3C1)N2 | -8.46
CCCn1c(=O)[nH]c(=O)c2nc[nH]c21 | 9.19
CC/C(=C(/CC)c1ccc(O)cc1)c1ccc(O)cc1 | 19.4
O=S(=O)(N[C@H]1CC[C@@](c2cc(F)ccc2F)(S(=O)(=O)c2ccc(Cl)cc2)CC1)C(F)(F)F | 19.5
Nc1cc(Cl)c(N=C2NCCN2)c(Cl)c1 | 15.3
COc1cnc(-n2cnc(C)n2)c2[nH]cc(C(=O)C(=O)N3CCN(C(=O)c4ccccc4)CC3)c12 | 12.8
CC/C(=C(\c1ccc(O)cc1)c1ccc(OCCNC)cc1)c1ccccc1 | -4.99
NS(=O)(=O)c1cc2c(cc1C(F)(F)F)NC(Cc1ccccc1)NS2(=O)=O (stereo not drawn) | 103
CNNCc1ccc(C(=O)NC(C)C)cc1 | 4.33
CC1CCN(C(c2ccc(F)cc2)c2ccc(C(C)C(=O)O)cc2-c2ccc(C(F)(F)F)cc2)CC1 (stereo not drawn) | 27.9
CN(CCCN1c2ccccc2CCc2ccccc21)CC(=O)c1ccc(Cl)cc1 | 35.1
Cc1ccccc1C(=O)c1ccc(Nc2ccc(Br)cc2N)cc1Cl | 3.48

SMILES | inhibition [%]
Cc1cc(=O)oc2c(C=O)c(O)ccc12 | -7.63
O=C(O)C1CN(Cc2ccc(-c3nc4cc(Cc5ccccc5F)ccc4s3)c(F)c2)C1 | 12.2
CCOC(=O)c1cc(C#N)c(N2CCC(C(=O)NS(=O)(=O)Cc3ccccc3)CC2)nc1C | 21.9
S=C(NCCc1ccccn1)Nc1ccc(Br)cn1 | 8.48
COc1cc2ncnc(Nc3ccc(Oc4ccccc4)cc3)c2cc1OC | 1.72
O=c1ncn2nc(Sc3ccc(F)cc3F)ccc2c1-c1c(Cl)cccc1Cl | 36.3
C[C@@H]1O[C@@H](Oc2c(-c3cc(O)c(O)c(O)c3)oc3cc(O)cc(O)c3c2=O)[C@H](O)[C@H](O)[C@H]1O | -6.79
Cc1c(Cl)cccc1Nc1ccccc1C(=O)O | 32.3
CC1(C)CCC(C)(C)c2cc(C3(c4ccc(C(=O)O)cc4)OCCO3)ccc21 | -3.33
O=C1[C@H]2CCCC[C@H]2C(=O)N1CCCCN1CCN(c2nsc3ccccc23)CC1 | 9.58
COc1cc(NC(=O)c2ccc(-c3ccc(Cl)cc3)o2)cc(OC)c1 | 1.11
COC(=O)N[C@H](C(=O)N1CCC[C@H]1C(=O)Nc1ccc([C@@H]2CC[C@@H](c3ccc(NC(=O)[C@@H]4CCCN4C(=O)[C@@H](NC(=O)OC)C(C)C)cc3)N2c2ccc(C(C)(C)C)cc2)cc1)C(C)C | 18.8
CCN(CC)C(=S)S | 13.4
Cc1cc(=O)oc2cc(O)ccc12 | 35.6
Cc1ccc(NC(=O)c2cccc(N(C)C)c2)cc1NC(=O)c1ccc(O)cc1 | 80.4
O=C(O)COc1ccc(C(=O)c2cccs2)c(Cl)c1Cl | 19.9
Fc1ccc(CN2CCC(Nc3ccc(C(F)(F)F)nn3)CC2)cc1F | 20.4
N#C/C(=C\c1ccc(O)c(O)c1)C(N)=O | 16.6
COc1ccc(-c2ccc(=N)n(CCCC(=O)O)n2)cc1 | 8.71
C[C@H](NC(=O)CNC(=O)c1cccc(Cl)c1)c1ccccc1 | 21.1
NC(=O)c1cccc(-c2cc(Nc3ccc(OC(F)(F)F)cc3)ncn2)c1 | -8.36
Oc1nc(O)c2cn[nH]c2n1 | 9.68
N=C(N)SCCc1ccc(OCc2ccc([N+](=O)[O-])cc2)cc1 | 9.62
O=c1cc(N2CCOCC2)oc2c(-c3ccccc3)cccc12 | 1.23
O=C(NCC1(N2CCN(c3ccccc3)CC2)CCOCC1)c1cccnc1Sc1ccccc1 | 8.43

From ChEMBL document CHEMBL4808148, “HDAC6 screening dataset using tau-based substrate in an enzymatic assay yields selective inhibitors and activators” (2021)
